High-throughput results from PubChem.
Rows were chosen to be rich in hits. Some 3.3% of all compounds tested hit in one or more screens of this group.
AmpC inh no detg = inhibitors of E. coli AmpC beta-lactamase without detergent; P00811; Potency, µM (top dose mostly 57.1 µM), for inactives: at the highest dose activity change, negative = inhibition, most hits filed as inhibitors; 330,000 compounds, 0.52% hits; AmpC nitrocefin hydrolysis, absorbance 480 nm, 0.0001% Triton; AID 485341;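 further: plate controls were no compound for no effect and no enzyme for full effect; nearly all actives have a fitted effect of over 20% in size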
Target sequence (P00811 whole entry, looked up): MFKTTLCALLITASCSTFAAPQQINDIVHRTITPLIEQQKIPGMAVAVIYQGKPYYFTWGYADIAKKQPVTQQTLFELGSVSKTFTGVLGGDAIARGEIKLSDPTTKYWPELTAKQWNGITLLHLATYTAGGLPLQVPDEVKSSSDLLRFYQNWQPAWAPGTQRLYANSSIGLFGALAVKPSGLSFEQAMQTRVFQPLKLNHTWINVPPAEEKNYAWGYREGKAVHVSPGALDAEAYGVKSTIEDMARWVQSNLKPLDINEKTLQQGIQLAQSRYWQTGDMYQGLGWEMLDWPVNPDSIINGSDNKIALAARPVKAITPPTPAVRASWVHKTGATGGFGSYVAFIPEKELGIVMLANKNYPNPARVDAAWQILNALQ
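20 mM phosphate pH 7.0 + 0.01% (detergent screen) or 0.0001% Triton X-100; 5.3 nM AmpC reagent; cpd preinc 15 min RT; nitrocefin (800 uM stock) to start; A480 q20 s × 4 min; Activity was normalised to no-enzyme and no-compound control wells.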
Sm TGR inh = inhibitors of Schistosoma mansoni thioredoxin glutathione reductase; Q962Y6; AID 485364; Potency, µM (doses to about 114 µM), inactives show top-dose activity change, negative = inhibition, actives largely listed as inhibitors; 360,000 compounds, 3% hits; purified TGR, DTNB reduction, TNB absorbance 405 nm; further: on the % scale 0 is the no-effect control and ±100 the full control effect; nearly all actives have a fitted effect of over 60% in size
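Kinetic colorimetric format: TGR-catalysed, NADPH-driven DTNB reduction monitored via TNB absorbance. Enzyme dispensed at 20 nM; compound exposure 15 min at room temperature before reaction start.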
SARS PLpro yeast = blocks SARS-CoV papain-like protease in a yeast assay. S. cerevisiae expressing SARS-CoV PLpro, growth rescue. Potency, µM (series often up to 32.9 µM), for the others: at the highest dose activity, positive = growth rescue, usual class: activators. 330,000 compounds, 0.19% hits. AID 485353; calls by dose curve; further: 0% is about no effect; nearly all actives have a fitted effect of over 55% in size
Tb PYK inh = blocks Trypanosoma brucei pyruvate kinase. Q57TT1. 410,000 compounds, 0.12% hits. Potency, µM (top dose mostly 76.8 µM), for the others: top-dose activity, negative = inhibition, hits mostly inhibitors. TbPYK enzyme, Kinase-Glo Plus ATP luminescence, 45 min; further: on the % scale 0 is the no-effect control and ±100 the full control effect; nearly all actives have a fitted effect of over 50% in size
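T. brucei PYK with substrate was exposed to pin-transferred compounds across a concentration series, then started with 130 uM ADP (final). After 45 min at room temperature, Kinase-Glo Plus luminescence was read, normalized and curve-fitted.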
RE007 growth inh = less growth of the S. pombe RE007 Vpr strain; S. pombe RE007 Vpr strain, BacTiter-Glo ATP luminescence, 24 h; Potency, µM (highest dose often 92.2 µM), for inactives: at the highest dose activity change, negative = less growth, actives largely listed as inhibitors; 360,000 compounds, 0.21% hits; AID 651644; active means well fitted falling curve with a large enough effect; inconclusive means small, poorly fitted or top-dose-only effect; inactive means no such curve, though single readings can be large or run the other way; further: on the % scale 0 is the no-effect control and ±100 the full control effect; nearly all actives have a fitted effect of over 50% in size
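Fission yeast strain RE007, carrying one chromosomally integrated HIV-1 vpr copy, was seeded at OD 0.01 in PMG+AL medium with 23 nL pinned compound. After 24 h at 30 °C and 99% humidity, viability was read by BacTiter-Glo luminescence.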
AmpC inh detg = AmpC beta-lactamase inhibition with detergent present | 370,000 compounds, 0.041% hits | Potency, µM (top dose mostly 114 µM), without a hit: at the top dose activity change, negative = inhibition, hits mostly inhibitors | AmpC hydrolysis of nitrocefin, absorbance 480 nm, 0.01% Triton | P00811;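 further: 0% = no-compound wells and -100% = no-enzyme wells; nearly all actives have a fitted effect of over 25% in size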
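AmpC (5.3 nM in the dispensed reagent) in 20 mM phosphate pH 7.0 with 0.01% (detergent screen) or 0.0001% Triton X-100 was preincubated with compounds for 15 min at room temperature. Nitrocefin was then added from an 800 uM solution, and hydrolysis was followed at 480 nm.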
* marks the source's active call; other numbers are inactive results; u = inconclusive; x = no result given; [ ] = dose if it differs, or a comment. Unless noted, the call rests on the fitted dose curve; in most records, active means well fitted curve in the direction sought with a large enough effect; inconclusive means small, poorly fitted or top-dose-only effect, or another doubt; inactive means no such curve, though single readings can be large; an effect the other way counts as inactive or inconclusive. Potency means the concentration at half of the fitted maximal effect.

SMILES | AmpC inh no detg | Sm TGR inh | SARS PLpro yeast | Tb PYK inh | RE007 growth inh | AmpC inh detg
COc1ccccc1CNC(=O)C(=O)Nc1nccs1 | 51% | 45µM* | 0% | -15% | -9% | 1%
Cc1ccc(S(=O)(=O)C(CNC(=O)c2c(F)cccc2F)c2ccco2)cc1 (stereo not drawn) | x | -13% | x | 6% | x | 11%
COc1ccc(OC)c(NC(=O)C2CCN(S(=O)(=O)c3c(C)noc3/C=C/c3ccc(C)cc3)CC2)c1 | x | 5% | x | 0% | x | 26%
CCC1CCCCN1C(=O)COc1ccccc1NC(C)=O (stereo not drawn) | 11% | 50µM* | -3% | 0% | 17% | -1%
Cc1cc(=O)oc2cc(NC(=S)NCc3cccnc3)ccc12 | -35% | 40µM* | 2% | -6% | 5% | 2%
CCNC(=O)c1ccc(C2SCC(=O)N2Cc2ccco2)cc1 (stereo not drawn) | -16% | u | -2% | 3% | 8% | -9%
CCCCS/C(=C(/C#N)C(N)=O)c1cc2c([nH]1)CCCC2 | 14% | 10µM* | -14% | 5% | -12% | 6%
Cc1ccc(C2CC(c3cccc(Cl)c3)n3nc(N)nc3N2)cc1 (stereo not drawn) | 6.3µM* | 5% | 0% | -20% | 0% | u
Cc1ccc(N(C)S(=O)(=O)c2nnc(NC(=O)C3CCCCC3)s2)cc1 | x | 3% | x | 1% | x | 10%
Cc1cc(-c2ccccc2)n(-c2ccccc2)n1 | -10% | u | 9% | 2% | -8% | -8%
O=C(O)c1ccccc1C(=O)Nc1ccccc1 | -30% | 8% | 12% | -6% | 3% | -2%
CCNc1ccc(Br)cc(C(=O)/C=C/c2ccc3c(c2)OCO3)c1=O | -52% | u | -8% | u | -18% | u
CCc1nnc(NC(=O)c2cc(-c3ccccn3)nc3ccccc23)s1 | 3% | -7% | -4% | -2% | 13% | -9%
CN(C)c1oc(-c2ccccc2[N+](=O)[O-])nc1C#N | -8% | 35µM* | -2% | u | -13% | 9%
Fc1cccc(/C=N/Nc2nncc3ccccc23)c1 | -9% | u | -7% | -12% | u | -15%
C/C(=N\Nc1ccc([N+](=O)[O-])cc1)c1ccc(C#N)cc1 | -27% | 0% | -1% | -1% | 17% | 3%
COc1ccccc1C1=Nn2c(nc3sc(C(=O)Nc4ccccc4Cl)c(C)c3c2=O)SC1 | x | -8% | x | -3% | x | 6%
CCOc1ccc2nc(NC(=O)c3nc(SCc4ccccc4C)ncc3Cl)sc2c1 | x | 0% | x | -2% | x | 13%
COCCn1c(SCC(=O)Nc2ccc(Br)cc2)nc2c([nH]c3ccccc32)c1=O | x | 8% | x | -2% | x | 5%
C=CCn1c(SCC(=O)Nc2ccccc2F)nc2ccccc2c1=O | -24% | 79µM* | -6% | 2% | 11% | 6%
COc1ccc(OC)c(NC(=O)Cn2c(CCC(=O)O)ccc2-c2ccc(C)cc2)c1 | 6% | -27% | -2% | -21% | 1% | 7%
COc1ccc(NC2CC(=O)N(c3ccccc3)C2=O)cc1 (stereo not drawn) | -3% | u | 4% | 4% | -28% | -6%
CCCC(=O)Nc1cccc(Oc2ccc3c(c2)C(=O)NC3=O)c1 | -13% | 3% | 6% | 0% | 22% | -18%
COc1ccc(NC(=O)CN(C)C(=O)c2cc(-c3ccco3)nc3ccccc23)cc1 | -18% | 5µM* | -1% | -4% | 4% | -9%
Cc1ccc(C)c(NC(=O)Cn2cnc3nc4c(cc3c2=O)CCCC4)c1 | x | -11% | x | 6% | x | 0%
SMILES | AmpC inh no detg | Sm TGR inh | SARS PLpro yeast | Tb PYK inh | RE007 growth inh | AmpC inh detg
CCN(CC)c1ccc(C(=C2C=CC(=[N+](CC)CC)C=C2)c2ccccc2)cc1 | x | x | x | u | 4.5µM* | x
COc1ccc(OC)c(NC(=O)c2c(NCc3cccs3)sc3c2CCCCC3)c1 | x | 40µM* | x | u | x | 0%
COc1cc(NS(=O)(=O)c2ccc(NC(=S)NC(=O)c3ccco3)cc2)nc(OC)n1 | -20% | 32µM* | 0% | -2% | -1% | -9%
CCCN(c1ccc(C(C)C)cc1)S(=O)(=O)c1ccc2c(c1)CCN2C(=O)CC | x | -2% | x | 8% | x | 2%
CCCC1CC(CSC(=N)N)OC1=O (stereo not drawn) | -23% | 0% | 14µM* | -16% | -6% | -5%
CCCCN1CC2([N+](=O)[O-])C=CC(=O)C([N+](=O)[O-])(C1)C2CC(=O)c1ccccc1 (stereo not drawn) | -29% | 22µM* | -12% | 7% | -13% | u
COC(=O)c1sccc1-c1ccc(C(N)=O)o1 | -20% | 50µM* | 0% | x | x | 4%
O=C(Nc1ccc2nc(-c3ccco3)c(-c3ccco3)nc2c1)NC1CC1 | -35% | u | -7% | u | -5% | -7%
O=C(Cn1c(=O)n(Cc2ccco2)c(=O)c2ccccc21)Nc1ccc(Cl)cc1Cl | x | 0% | x | -3% | x | 20%
CN1c2ccccc2N(C)C1(C)c1ccccc1 | 25% | 45µM* | -24% | u | -13% | -17%
CC(=O)NNc1nc(-c2ccc(NC(C)=O)cc2)cs1 | -26% | 40µM* | -13% | -8% | 19% | 0%
O=C(C1=C[C@H](c2ccc(Br)cc2)C[C@H](OCCCCO)O1)N1CCOCC1 | 72% | 35µM* | -2% | 4% | -9% | 10%
CCCSCCCNC(=O)c1ccc2c(c1)sc1nc(-c3ccc(OCC)cc3)cn12 | x | 12% | x | -4% | x | -2%
COCCCNC(=O)Cn1c(=O)n(-c2ccc(C)c(C)c2)c(=O)c2c3c(sc21)CCCCC3 | x | 89µM* | x | -3% | x | 14%
O=C(NCC(c1ccco1)S(=O)(=O)c1ccc(Cl)cc1)c1ccccc1F (stereo not drawn) | x | 2.5µM* | x | 1% | x | 15%
CN(Cc1ccon1)C(=O)CC1C(=O)NCCN1Cc1cccc(F)c1F (stereo not drawn) | 0% | u | -1% | -10% | 6% | 2%
O=C(NC(=S)Nc1cccnc1)c1cccc(Br)c1 | -22% | 16µM* | -8% | 8% | -3% | -1%
COc1cc(-c2nnc(NC(=O)CCS(=O)(=O)c3ccc(F)cc3)o2)cc(OC)c1OC | -7% | -19% | 3% | 0% | 12% | u
